Measurements as given in PubChem BioAssay (NCATS).
Records with an inconclusive call do not appear. Where a call stands in place of a potency, no number is given. Activity calls are given as the source filed them. The call rests on the fitted dose curve; in most records, active means well fitted inhibition curve with a large enough effect; inconclusive means small, poorly fitted or top-dose-only effect; inactive means flat fitted curve, though single readings scatter.

Target: Calcium and integrin-binding protein 1 (Homo sapiens) (UniProt Q99828)
Sequence (Q99828 whole entry, looked up): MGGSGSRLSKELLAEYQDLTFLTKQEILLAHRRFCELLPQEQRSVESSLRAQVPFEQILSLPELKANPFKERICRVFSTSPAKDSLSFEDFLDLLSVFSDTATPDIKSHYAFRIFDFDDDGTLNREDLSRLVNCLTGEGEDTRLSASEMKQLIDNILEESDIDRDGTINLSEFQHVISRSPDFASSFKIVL
Assay: Primary qHTS for Identification of Calcium Integrin Binding Protein 1 (CIB1) Competitor (AID 1508620);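 further: GST tagged CIB1 binding a fluorescein labelled alphaIIb integrin peptide tracer; top concentration of the series differs between compounds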
Summary of the method: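 CIB1-GST (1 uM final) and compound incubated 15 min at room temperature before adding FITC-alphaIIb peptide tracer (100 nM final). Competition for binding read by fluorescence polarization (ex 480, em 540) after another 15 min at room temperature.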

Row | SMILES | Potency
1 | Cc1cc2c(s1)c1cnn(Cc3ccc(C(F)(F)F)cc3F)c(=O)c1n2C | inactive
2 | Cc1cc(C)nc(NC(=S)N2CCN(Cc3c(F)cccc3Cl)CC2)c1 | inactive
3 | Cc1ccc(C(=O)NCC(=O)OC(C(=O)Nc2cc(C(F)(F)F)ccc2Cl)c2ccccc2)cc1 (stereo not given) | inactive
4 | CNc1nc(-c2cccc3ccccc23)ccc1C#N | inactive
5 | N#Cc1ccc(CSc2nc3ncc(Br)cc3[nH]2)cc1 | inactive
6 | O=S(=O)(Nc1ccccc1)c1ccc(O)c2ncccc12 | inactive
7 | CC(Cc1ccccc1)C(=O)Nc1ccc(Cl)cc1C(=O)O (stereo not given) | inactive
8 | Cc1cc(C)nc(Nc2nnc(N3CCN(c4cccc(C(F)(F)F)c4)CC3)s2)c1 | inactive
9 | O=S(=O)(c1cccc(-c2n[nH]c(=S)n2-c2ccccc2)c1)N1CCCC1 | inactive
10 | COc1cc(OC)c(C(CC(=O)N2CC(C)CC(C)C2)c2ccc3c(c2)OCO3)c(OCC(N)=O)c1 (stereo not given) | inactive
11 | Cn1cccc1CN=C1NC2=C(C(=O)CCC2)C(c2[nH]ncc2Cl)N1 (stereo not given) | inactive
12 | O=C(Nc1cccc(-c2nn3c(=O)cc(N4CCNCC4)nc3s2)c1)c1ccon1 | inactive
13 | CS(=O)(=O)c1ccc(C(=O)OCC(=O)N2CCN(Cc3ccccc3)CC2)cc1[N+](=O)[O-] | inactive
14 | COc1ccc(C2=Nn3c(nnc3-c3ccccc3F)SC2)cc1OCC1CC1 | inactive
15 | COc1ccc(C2=Nn3c(nnc3-c3ccccc3OC)SC2)cc1 | inactive
16 | Cc1ccc(NC(=O)CN2C(=O)N/C(=C\c3cccn3-c3ccc(C(=O)NS(C)(=O)=O)cc3)C2=O)cc1 | inactive
17 | Cc1cccc(-n2cnc3cc(C(=O)N4CCCC(C(F)(F)F)C4)ccc32)c1 (stereo not given) | inactive
18 | Nc1ncc(S(=O)(=O)N2CCOCC2)s1 | inactive
19 | CCN(CC)c1cc2c(cc1S(=O)(=O)Nc1ccc(C)c(C)c1)CCC(=O)N2 | inactive
20 | Fc1ccccc1-c1nc(-c2ccc(-c3nn[nH]n3)cc2)no1 | inactive
21 | CC(C)(C)OC(=O)N1CCN(c2ncc(NCc3ccc(-c4ccc(C#N)cc4)o3)cn2)CC1 | inactive
22 | O=[N+]([O-])c1ccc([S+](=O)([O-])N2CCN([S+](=O)([O-])c3ccc4c(c3)OCCO4)CC2)c([N+](=O)[O-])c1 | inactive
23 | Cc1cc(-c2nnc3n2CCCC3)c(C)n1-c1ccccc1 | inactive
24 | COc1ccc(C2Nc3ccccc3C(=O)N2Cc2ccccc2)cc1COc1cccc(Cl)c1 (stereo not given) | inactive

Row | SMILES | Potency
25 | CCSC1=NS(=O)(=O)c2ccccc21 | inactive
26 | COC(=O)c1ccc(OC(C)=O)c2ncccc12 | inactive
27 | Cc1ccc(-c2cnn(CC(=O)NCCc3ccccc3)c(=O)c2)cc1 | inactive
28 | N#Cc1ccc(-c2ccc(CNc3ccc(N4CCOCC4)cc3)cn2)cc1 | inactive
29 | COc1ccccc1-c1nnc(SCC#CCOC(=O)c2ccc(F)cc2)o1 | inactive
30 | O=C(O)c1ccc2c(c1)C(=O)N([C@H](Cc1ccc(Cl)cc1)C(=O)O)C2=O | inactive
31 | O=C(Cc1ccc(Cl)c(Cl)c1)Nc1ccc([S+](=O)([O-])Nc2cccc([N+](=O)[O-])c2)cc1 | inactive
32 | COc1cccc(Cn2ncc3c4sc(C)cc4n(C)c3c2=O)c1 | inactive
33 | Nc1ncc(-c2cccc(-c3nn4c(=O)cc(N5CCNCC5)nc4s3)c2)cn1 | inactive
34 | Cc1ccc(C[C@@H](NS(=O)(=O)c2ccc(C(=O)O)cc2)C(=O)O)cc1 | inactive
35 | O=S(=O)(NCc1ccccc1)c1ccc(O)c2ncccc12 | inactive
36 | Cn1c(SCC(=O)c2cc3ccccc3o2)nnc1-c1ccccc1 | inactive
37 | Cc1cc(NS(=O)(=O)c2ccc(NC(=O)Cc3ccccc3)cc2)no1 | inactive
38 | O=C(COC(=O)CNC(=O)c1ccccc1Cl)Nc1cc(C(F)(F)F)ccc1Cl | inactive
39 | O=C(Nc1ccccc1)c1cccs1 | inactive
40 | COC(=O)c1ccc(N2CCN(S(=O)(=O)c3ccc4c(c3)CC(=O)N4)CC2)cc1 | inactive
41 | CC(=O)Nc1sc2c(c1-c1ccc(OC(F)(F)F)cc1)CCNC2 | inactive
42 | CS(=O)(=O)c1ccc(C(=O)OCC(=O)N2Cc3ccccc3C2)cc1[N+](=O)[O-] | inactive
43 | O=[S+]([O-])(c1ccc(-c2ccccc2)cc1)N1CCN([S+](=O)([O-])c2ccc3c(c2)OCCO3)CC1 | inactive
44 | Cc1cc(C)nc(NC(=S)N2CCN(c3cccc(S(C)(=O)=O)c3)CC2)c1 | inactive
45 | O=C(OCC#CCSc1nnc(-c2cccc3ccccc23)o1)c1ccc(F)nc1 | inactive
46 | CN(CC(F)(F)F)c1nc(NCc2ccc(-c3cccnc3)cc2)c2ccccc2n1 | inactive
47 | NC1CCN(c2nc(-c3ccc(Br)cc3)cs2)CC1 | inactive
48 | CC(=O)N1CCN(c2ccc(N)cc2)CC1 | inactive

Row | SMILES | Potency
49 | NC(=O)C1CCN(c2nc(-c3ccc(N4CCCCC4)nc3)cs2)CC1 | inactive
50 | Cc1cccc(CNc2ccnc(-c3ccc(C(F)(F)F)cc3)n2)c1 | inactive
51 | O=C1NC(=O)/C(=C/c2ccco2)N1 | inactive
52 | O=S(=O)(c1ccc2c(c1)OCCO2)C1CCC(S(=O)(=O)c2c(F)cccc2F)CC1 (stereo not given) | inactive
53 | Cc1ccc(-c2nn3c(-c4ccccc4)nnc3s2)cc1NC(=O)c1ccc(-c2cccc(Cl)c2)o1 | inactive
54 | COc1cccc(CNc2ncnc3ccc(-c4c(C)noc4C)cc23)c1 | inactive
55 | Clc1cccc(-c2ccc3ncnc(NCc4ccc5c(c4)OCO5)c3c2)c1 | inactive
56 | Cc1ccc(CNc2ccc(N3CCN(C(=O)OC(C)(C)C)CC3=O)cc2)cc1 | inactive
57 | O=C(Cc1ccc(Cl)c(Cl)c1)Nc1ccc(S(=O)(=O)NCc2ccco2)cc1 | inactive
58 | Cc1cccc(-c2csc3ncnc(Sc4nnnn4C)c23)c1 | inactive
59 | Cc1ccccc1C(=O)N1CCc2cc(-c3cccc(NC(=O)Cc4ccc5c(c4)OCO5)c3)ccc21 | inactive
60 | Cc1ccc(OCCn2c(CCNC(=O)c3ccccc3N)nc3ccccc32)cc1 | inactive
61 | Cc1cnc(-c2ccccc2C(C)C)nc1NCC1CCN(c2cccnc2)CC1 | inactive
62 | Cn1nnnc1Sc1ncnc2scc(-c3ccc(Br)cc3)c12 | inactive
63 | CN1C(=O)Cc2cc([S+](=O)([O-])N3CCN([S+](=O)([O-])c4c(F)cccc4F)CC3)ccc21 | inactive
64 | COc1cccc(C2c3c(ncn(-c4ccccc4C(C)(C)C)c3=N)Oc3ccc4ccccc4c32)c1 (stereo not given) | inactive
65 | O=c1c2ccccc2nc2sc(NCc3ccc(Sc4ccccc4)cc3)nn12 | inactive
66 | CC(C)CN1CC2=C(C1=O)C(c1ccccc1Cl)N=C(Nc1nc3ccccc3o1)N2 (stereo not given) | inactive
67 | O=C1CCCC2=C1C(c1[nH]ncc1Cl)N=C(Nc1nc3c(Br)cccc3o1)N2 (stereo not given) | inactive
68 | O=C1c2ccccc2C(=O)N1c1ccc(O)cc1 | inactive
69 | CCC(=O)NC(c1cc(Cl)c2ccccc2c1O)C1CC1 (stereo not given) | inactive
70 | O=C(OCC#CCSc1nnc(-c2ccc3ccccc3c2)o1)c1ccc(F)c(F)c1 | inactive
71 | CN(C)S(=O)(=O)c1ccc(-c2nc(NCc3ccc(-c4ccnc(C(F)(F)F)c4)cc3)c3ccccc3n2)cc1 | inactive
72 | COc1cc(NS(=O)(=O)c2ccc3ccccc3c2)c2ncccc2c1 | inactive

Row | SMILES | Potency
73 | Cn1nnnc1Sc1ncnc2scc(-c3ccc([N+](=O)[O-])cc3)c12 | inactive
74 | N#Cc1nc(Nc2ccc(F)cc2)nc(NC2CCCC2)n1 | inactive
75 | Cc1cc2c(s1)c1cnn(Cc3cccc(Br)c3)c(=O)c1n2C | inactive
76 | O=[N+]([O-])c1ccc(-c2nc(Nc3ccc(F)c(F)c3)c3ccccc3n2)cc1 | inactive
77 | Cn1nnnc1Sc1ncnc2scc(-c3cccc(S(C)(=O)=O)c3)c12 | inactive
78 | O=C(OC/C=C/CSc1nnc(-c2cccc3ccccc23)o1)c1ccc(F)cc1 | inactive
79 | Cc1ccc(OCCn2c(CCNC(=O)c3ccc(F)cc3F)nc3ccccc32)cc1 | inactive
80 | COc1ccc(C2N(Cc3ccccc3)C(=O)c3ccccc3N2C)cc1COc1ccc(NC(C)=O)cc1 (stereo not given) | inactive
81 | CCOC(=O)C1CCN(C(=O)C(C)(C)NC(=O)Nc2ccc3c(c2)CCC3)CC1 | inactive
82 | C=CCNc1oc(-c2cccc(Br)c2)nc1C#N | inactive
83 | Fc1ccc(Nc2nc(-c3ccnc(N4CCCCC4)c3)nc3ccccc23)cc1F | inactive
84 | N=c1c2c(ccn1-c1ccccc1)Oc1ccc3ccccc3c1C2c1ccccc1 (stereo not given) | inactive
85 | CC(=O)N1CCCc2cc(S(=O)(=O)Nc3ccc(C)c(C)c3)ccc21 | inactive
86 | CC(=O)c1ccc(-c2csc(N3CCC(C(N)=O)CC3)n2)cc1 | inactive
87 | COc1cc(-c2nc(Nc3ccc(F)c(F)c3)c3ccccc3n2)cc(OC)n1 | inactive
88 | COc1ccc(C2Nc3ccccc3C(=O)N2Cc2cccc3ccccc23)cc1COc1ccc(NC(C)=O)cc1 (stereo not given) | inactive
89 | O=C1CCCC2=C1C(c1[nH]ncc1Cl)N=C(Nc1cccnc1)N2 (stereo not given) | inactive
90 | NC(=O)C1CCN(c2ncc(-c3ccc(Cl)cc3)s2)CC1 | inactive
91 | O=C1CCc2cc(S(=O)(=O)Nc3ccc(-c4ccccc4)cc3)ccc2N1 | inactive
92 | COc1ccc(C2Nc3ccccc3C(=O)N2Cc2ccccc2)cc1COc1ccc(C#N)cc1 (stereo not given) | inactive
93 | COc1cc(O)c(C(CC(=O)N2CCC[C@H](C)C2)c2ccc3c(c2)OCO3)c(OC)c1 (stereo not given in full) | inactive
94 | Cc1ccnc(NC(=S)Nc2cccc(C(F)(F)F)c2)c1 | inactive
95 | COc1ccc(C2=Nn3c(nnc3-c3ccccc3F)SC2)cc1OC1CCOC1 (stereo not given) | inactive
96 | c1nc(NCC2CC2)c2cc(-c3ccc4c(c3)OCO4)ccc2n1 | inactive

Row | SMILES | Potency
97 | O=S(=O)(Nc1cccc2cccnc12)c1ccc2ccccc2c1 | inactive
98 | Cc1cc(C)n2ncc(C(=O)Nc3ccc(S(C)(=O)=O)cc3)c2n1 | inactive
99 | Cc1cnc(-c2ccccc2C(F)F)nc1NCC1CN(c2cnccn2)C1 | inactive
100 | Cn1nnnc1Sc1ncnc2scc(-c3ccc(C(F)(F)F)cc3)c12 | inactive
101 | CNc1cc2c(cc1S(=O)(=O)Nc1ccc(C)c(C)c1)CCC(=O)N2 | inactive
102 | Cc1ccc(NS(=O)(=O)c2ccc3c(c2)oc(=O)n3C)cc1C | inactive
103 | Cc1cc(C)nc(NC(=S)N2CCN(c3cc(Cl)cc(Cl)c3)CC2)c1 | inactive
104 | COC(=O)c1ccc(Cn2ncc3c4sc(C)cc4n(C)c3c2=O)cc1 | inactive
105 | Cc1cc(-c2nnc3n2CCCCC3)c(C)n1-c1ccc(C(F)(F)F)cc1 | inactive
106 | Cc1cccc(CNc2ncnc3ccc(-c4ccc5c(c4)OCCO5)cc23)c1 | inactive
107 | COC(=O)c1ccc(O)c2ncc(-c3ccc(C(=O)N4CCN(C)CC4)cc3)cc12 | inactive
108 | COc1ccc(-c2ccc3nnc(-c4ccccc4OC)n3n2)cc1OC | inactive
109 | Fc1ccc(Nc2cc(-c3ccccc3)nc(-c3ccncc3)n2)cc1F | inactive
110 | Cc1ccc(OCCn2c(CCNC(=O)c3cc(N)ccc3N)nc3ccccc32)cc1 | inactive
111 | Cc1ccc(N2CCC(CNc3nc(-c4ccccc4C(C)C)ncc3C)CC2)cn1 | inactive
112 | COc1ccc(C2Nc3ccccc3C(=O)N2Cc2cccnc2)cc1COc1c(C)cccc1C (stereo not given) | inactive
113 | C#CCOc1ccc(C(C)=O)cc1-c1nnc2n1N=C(c1ccc(OC)c(O[C@@H]3CCOC3)c1)CS2 | inactive
114 | CC(=O)Nc1sc2c(c1-c1nc3ccccc3s1)CC(C)NC2 (stereo not given) | inactive
115 | COc1ccc(CC(=O)Nc2ccc(S(=O)(=O)Nc3cc(C)on3)cc2)cc1OC | inactive
116 | O=C(Cc1ccc(Cl)c(Cl)c1)Nc1ccc([S+](=O)([O-])Nc2ncn[nH]2)cc1 | inactive
117 | Cc1ccc(-c2ccc(=O)n(CC(=O)NCCc3cnc[nH]3)n2)cc1 | inactive
118 | Nc1nc(NCc2ccc(-c3ccnc(C(F)(F)F)c3)cc2)c2ccccc2n1 | inactive
119 | Cc1cn([C@H]2C[C@H](N[S+](=O)([O-])Cc3ccccc3)[C@@H](CO)O2)c(=O)[nH]c1=O | inactive
120 | O=C(N1Cc2ccc(Nc3nn4c(=O)c5ccccc5nc4s3)cc2C1)C(F)(F)F | inactive
